Potency, viability change, negative = cytotoxic and activity change, negative = cytotoxicity data for 60 molecules are collected here from PubChem BioAssay (Tox21).

A short description of assay [1]: cAMP Responsive Elements (CRE) small molecule antagonists, cell-based qHTS assay: qHTS cell viability counter screen (AID 2060913). Also: nearly all actives have a fitted effect of over 40% in size. Conditions: CRE-bla HEK293T viability, CellTiter-Glo luminescence, 5 h; series mostly up to 92.4 µM. The essentials: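 Cytotoxicity counter screen multiplexed with the CRE-bla antagonist read: HEK293T cells in DMEM with dialyzed FBS and 25 mM HEPES were treated 3 hrs under 0.25 uM final NKH477, then viability measured by CellTiter-Glo luminescence.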
For orientation: In qHTS, concentration-response curves come from the screen itself.

Assay [2] in a line: cAMP Responsive Elements (CRE) small molecule agonists, cell-based qHTS assay: qHTS cell viability counter screen (AID 2060914).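 Also: viability read after 3 h of compound exposure; nearly all actives have a fitted effect of over 50% in size.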 The conditions noted are these: CRE-bla HEK293T viability, CellTiter-Glo luminescence, 5 h; series mostly up to 92.4 µM. The essentials: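 CRE-bla HEK 293T cells, plated 18 h at 37 °C, were exposed to compounds for 3 h at 37 °C/5% CO2. Viability was then measured in the same wells by CellTiter-Glo luminescence after 30 min at room temperature.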

Molecules are shown by their SMILES. “And” between values parts separate entries of the source, which are not always exact repeats. Equal entries are not always repeated. Records with an inconclusive call do not appear. A number with no mark means an inactive call. The source made the active and inactive calls. Calls follow the shape of the dose curve; as a rule, active = well fitted cell-killing curve with a large enough effect in the repeat runs; inconclusive = weak or mixed curves, or effect the other way; inactive = flat fitted curve, though single readings scatter.
% is scaled to controls: 0 for no effect and ±100 for the full control effect; potency is read from the fitted curve at half-maximal effect.

On to `Cc1ccc(OP(=O)(Oc2ccc(C)cc2)Oc2ccc(C)cc2)cc1`, for which the Potency entry in assay [1] and in assay [2] was “inactive” each time.

As for `CCCCCCCC[N+](C)(CCCCCCCC)CCCCCCCC`, the Potency in assay [1] is 8.62 µM (active) and 48.6 µM (active); in assay [2], 19.3 µM (active) and 30.6 µM (active).

As to `CON(C)C(=O)Nc1ccc(Cl)c(Cl)c1`, the Potency result in assay [1] and in assay [2] was “inactive” each time.

As to `CN`, the Potency entry in assay [1] and in assay [2] was “inactive” each time.

Take `CCC(C)(C)c1ccc(O)c(C(C)(C)CC)c1`: the Potency in assay [1] is 27.3 µM (active); in assay [2], 30.3 µM (active) and 24.3 µM (active).

With `Clc1cccc2ccccc12`, the Potency entry in assay [1] and in assay [2] was “inactive” throughout.

As to `CNCC(O)c1ccc(O)cc1` (stereo not given), the Potency entry in assay [1] and in assay [2] was “inactive” throughout.

On to `COc1ccc2c3c1O[C@H]1[C@H](O)CC[C@H]4[C@@H](C2)N(C)CC[C@@]341`, for which the Potency entry in assay [1] and in assay [2] was “inactive” in each case.

Turning to `CCC(CC)Nc1c([N+](=O)[O-])cc(C)c(C)c1[N+](=O)[O-]`, the Potency entry in assay [1] and in assay [2] was “inactive” in each case.

Regarding `NNC(=S)NN`, the Potency result in assay [1] and in assay [2] was “inactive” each time.

As for `S=c1[nH]c2ccccc2[nH]1`, the Potency entry in assay [1] and in assay [2] was “inactive” in each case.

Take `CC(C)(C)OC(=O)c1ncn2c1[C@@H]1CCCN1C(=O)c1c(Br)cccc1-2`: the Potency result in assay [1] and in assay [2] was “inactive” throughout.

With `ClCCN1CCOCC1`, the Potency entry in assay [1] and in assay [2] was “inactive” in each case.

For `N#CCCSCCC#N`, the Potency entry in assay [1] and in assay [2] was “inactive” in each case.

`O=[N+]([O-])c1cc(C(F)(F)F)c(Cl)c([N+](=O)[O-])c1Cl`: the Potency result in assay [1] and in assay [2] was “inactive” throughout.

In the case of `CCOC(=O)Nc1cccc(OC(=O)Nc2ccccc2)c1`, the Potency entry in assay [1] and in assay [2] was “inactive” in each case.

Turning to `CC(C)(Cl)[N+](=O)[O-]`, the Potency result in assay [1] and in assay [2] was “inactive” throughout.

For the molecule `CCCCCC[N+](=O)[O-]`, the Potency entry in assay [1] and in assay [2] was “inactive” throughout.

Consider `CC(=O)OCC1=C(C(=O)O)N2C(=O)[C@@H](N)[C@H]2SC1`, for which, in assay [1], the viability change, negative = cytotoxic was -1.82% [at 18.9 µM]. Besides, the activity change, negative = cytotoxicity in assay [2] was 1.16% [at 18.9 µM].

On to `C[N+](C)(C)CCOC(=O)C(O)(c1ccccc1)c1ccccc1`, for which the Potency result in assay [1] and in assay [2] was “inactive” throughout.

On to `CNC(=O)CSP(=O)(OC)OC`, for which the Potency entry in assay [1] and in assay [2] was “inactive” in each case.

As for `C[C@]12CC[C@H]3[C@@H](CCC4=CC(=O)CC[C@@]43C)[C@@H]1CC[C@@H]2O`, the Potency entry in assay [1] and in assay [2] was “inactive” throughout.

Regarding `C1CCC(C2CCCCC2)CC1`, the Potency entry in assay [1] and in assay [2] was “inactive” each time.

For the molecule `ClC1=C(Cl)[C@]2(Cl)[C@@H]3[C@@H]4C[C@@H]([C@H]5O[C@@H]45)[C@@H]3[C@@]1(Cl)C2(Cl)Cl`, the Potency in assay [1] is 54.5 µM (active); in assay [2] it was 61.1 µM (active).

With `Nc1c(Cl)cc([N+](=O)[O-])cc1Cl`, the Potency result in assay [1] and in assay [2] was “inactive” each time.

For the molecule `CCCCN(CC)c1c([N+](=O)[O-])cc(C(F)(F)F)cc1[N+](=O)[O-]`, the Potency entry in assay [1] and in assay [2] was “inactive” throughout.

Turning to `O=C(NCO)NCO`, the Potency entry in assay [1] and in assay [2] was “inactive” throughout.

Regarding `CCN1CCCC1CNC(=O)C(O)(c1ccccc1)c1ccccc1` (stereo not given), the Potency entry in assay [1] and in assay [2] was “inactive” in each case.

Regarding `C[N+](C)=CCl`, the Potency entry in assay [1] and in assay [2] was “inactive” each time.

For `CCN(CC)C(=S)S`, the Potency result in assay [1] and in assay [2] was “inactive” in each case.

Consider `CCOC(=O)c1ccccc1C(=O)OCC`, for which the Potency entry in assay [1] and in assay [2] was “inactive” each time.

In the case of `C=CC(N)=O`, the Potency result in assay [1] and in assay [2] was “inactive” each time.

Regarding `O=S(=O)(O)OOS(=O)(=O)O`, the Potency result in assay [1] and in assay [2] was “inactive” throughout.

In the case of `C=CC(=C)C`, the Potency entry in assay [1] and in assay [2] was “inactive” in each case.

On to `O=C(O)C(F)(F)C(F)(F)C(F)(F)C(F)(F)C(F)(F)F`, for which the Potency entry in assay [1] and in assay [2] was “inactive” each time.

For the molecule `CN(C)c1ccc(C(=O)c2ccc(N(C)C)cc2)cc1`, the Potency result in assay [1] and in assay [2] was “inactive” in each case.

`OP(O)c1ccccc1`: the Potency entry in assay [1] and in assay [2] was “inactive” in each case.

As to `CCOP(=S)(OCC)Oc1cc(C)nc(N(CC)CC)n1`, the Potency result in assay [1] and in assay [2] was “inactive” throughout.

`CCCCC(CC)COC(=O)OOC(C)(C)C` (stereo not given): the Potency entry in assay [1] and in assay [2] was “inactive” each time.

Turning to `COC(=O)Nc1cccc(OC(=O)Nc2cccc(C)c2)c1`, the Potency result in assay [1] and in assay [2] was “inactive” each time.

Take `COC(=O)C1(O)c2ccccc2-c2ccccc21`: the Potency result in assay [1] and in assay [2] was “inactive” each time.

Take `O=[N+]([O-])c1ccccc1CCl`: the Potency entry in assay [1] and in assay [2] was “inactive” throughout.

With `CC(Cl)(Cl)Cl`, the Potency result in assay [1] and in assay [2] was “inactive” each time.

Take `ClC(Cl)(Cl)C(Cl)(Cl)Cl`: the Potency entry in assay [1] and in assay [2] was “inactive” in each case.

As to `C=CCN(CC=C)C(=O)C(Cl)Cl`, the Potency entry in assay [1] and in assay [2] was “inactive” each time.

On to `COP(=O)(CCC(=O)NCO)OC`, for which the Potency entry in assay [1] and in assay [2] was “inactive” each time.

In the case of `CC(=O)O.CC(=O)O.CC(=O)O.CC(=O)O.CC(=O)O.CC(=O)O.CC(=O)O.O.O.[Cr].[Cr].[Cr]`, the Potency result in assay [1] and in assay [2] was “inactive” throughout.

On to `NNC(N)=S`, for which the Potency result in assay [1] and in assay [2] was “inactive” in each case.

With `CCOP(=S)(OCC)SCS(=O)(=O)C(C)(C)C`, the Potency result in assay [1] and in assay [2] was “inactive” each time.

With `CCCCOCCOP(=O)(OCCOCCCC)OCCOCCCC`, the Potency entry in assay [1] and in assay [2] was “inactive” throughout.

Take `O=C1CCCO1`: the Potency entry in assay [1] and in assay [2] was “inactive” in each case.

As for `COc1ccc(C=O)cc1OC`, the Potency entry in assay [1] and in assay [2] was “inactive” in each case.

Regarding `C#CCOS(=O)OC1CCCCC1Oc1ccc(C(C)(C)C)cc1` (stereo not given), the Potency result in assay [1] and in assay [2] was “inactive” each time.

As for `C#CCO`, the Potency entry in assay [1] and in assay [2] was “inactive” throughout.

`O=Cc1ccccc1`: the Potency result in assay [1] and in assay [2] was “inactive” in each case.

For the molecule `CNC(=O)Oc1cc(C)c(SC)c(C)c1`, the Potency result in assay [1] and in assay [2] was “inactive” each time.

For the molecule `Cc1ncsc1CCCl`, the Potency entry in assay [1] and in assay [2] was “inactive” in each case.

Take `CCCC[N+](CCCC)(CCCC)CCCC`: the Potency entry in assay [1] and in assay [2] was “inactive” in each case.

Turning to `N#C/C(N)=C(/N)C#N`, the Potency result in assay [1] and in assay [2] was “inactive” each time.

For the molecule `O=C1NCN(c2ccccc2)C12CCN(CC1COc3ccccc3O1)CC2` (stereo not given), the Potency entry in assay [1] and in assay [2] was “inactive” each time.
